Inconclusive results are not listed. Where a call stands in place of a potency, no number is given. Calls of active or inactive are those of the source. Calls follow the shape of the full dose curve.

40 compounds from PubChem BioAssay (Tox21) can be followed below.
Potency is read from the fitted curve at half-maximal effect.

This test in a line: qHTS assay for small molecule agonists of the p53 signaling pathway - cell viability (AID 651633). Also: nearly all actives have a fitted effect of over 30% in size. The conditions noted are these: p53RE-bla HCT-116 viability, ATP luminescence, 16 h; series mostly up to 83.3 µM. An excerpt:
National Center for Advancing Translational Sciences [NCATS]
NIH Chemical Genomics Center [NCGC]
U.S. Environmental Protection Agency [EPA]
National Institutes of Environmental Health Sciences [NIEHS]
National Toxicology Program [NTP]
U.S. Food and Drug Administration [FDA]
p53, a tumor suppressor protein, is activated following cellular insult, including DNA damage and other cellular stresses. The activation of p53 regulates cell fate by inducing DNA repair, cell cycle arrest, apoptosis, or cellular senescence. The activation of p53, therefore, is a good indicator of DNA damage and other cellular stresses. […] The activation of the reporter gene under culture conditions can be detected by fluorescence intensity. This cell line was used to screen the Tox21 compound library in a 1536-well plate format and to identify agonists that activate the p53 signaling pathway.
Tox21 Assay Protocol Summary:
The p53RE-bla cells were dispensed at 4,000 cells/5 ul/well in 1536-well black wall/clear bottom plates using a Multidrop dispenser. After the assay plates were incubated at a 37 C/5% CO2 incubator for 5 hours, 23 nL of compounds dissolved in DMSO, positive controls or DMSO only was transferred to the assay plate by a pin tool. The plates were incubated at 37 C for 16 hours. After 1 uL of LiveBLAzerTM B/G FRET substrate was added using a Flying Reagent Dispenser, the plates were incubated at room temperature for 2 hours, and fluorescence intensity was measured by an Envision plate reader.
For cell viability readout that measures cytotoxicity, 4 ul/well of CellTiter-Glo reagent was added into the assay plates using a Flying Reagent Dispenser. After 30 min incubation at room temperature, the luminescence intensity in the plates was measured using a ViewLux plate reader.
For the compound `CCCOC(=O)c1c(Cl)c(Cl)c(Cl)c(Cl)c1C(=O)OCCC`, the Potency result is “inactive”.

As to `O=C1OC(=O)c2c(Br)c(Br)c(Br)c(Br)c21`, the Potency result is “inactive”. Take `CNCc1ccc(NC(=O)c2c[nH]c3c2C(=O)CCC3)cc1`: the Potency entry is “inactive”. Consider `COC(CC(C)CCCC(C)(C)O)OC` (stereo not given), for which the Potency result is “inactive”. For `COC(=O)c1sccc1S(N)(=O)=O` the value was “inactive”.

Consider `O=C(C(=O)c1ccco1)c1ccco1`, for which the Potency entry is “inactive”. For `CC(=O)OC(C)C[N+](C)(C)C` (stereo not given) the value was “inactive”; for `O=C(O)CCC(=O)OC[C@@H](NC(=O)C(Cl)Cl)[C@H](O)c1ccc([N+](=O)[O-])cc1`, “inactive”; for `CC(C)COC(=O)c1ccc(O)cc1`, “inactive”. `COc1cc(NS(=O)(=O)c2ccc(N)cc2)nc(C)n1`: the Potency entry is “inactive”. Next, `Cc1cn([C@H]2C[C@H](F)[C@@H](CO)O2)c(=O)[nH]c1=O`: “inactive”; `CC1CCC(C(C)CS)CC1S` (stereo not given): 54.5 µM (active). Take `CCCC(=O)OC(=O)CCC`: the Potency entry was “inactive”. Next, `CC(C)COC(=O)COc1cc(Cl)c(Cl)cc1Cl`: “inactive”. For `CC1=C2[C@@H]([C@H](C)CC[C@H]2/C=C(\C)C(=O)O)[C@H](O)C1`, the Potency entry is “inactive”.

For `O=c1[nH]c2cc(C(F)(F)F)c(N3CCOCC3)cc2n(CP(=O)(O)O)c1=O`, the Potency entry was “inactive”.

Consider `c1ccc(CCCc2ccncc2)cc1`, for which the Potency result was “inactive”. In the case of `CC(=O)NCCO`, the Potency result was “inactive”.

For `COc1ccc2nc(S(=O)Cc3ncc(C)c(OC)c3C)[nH]c2c1` (stereo not given), the Potency result was “inactive”. `c1ccc(CNc2ncnc3c2ncn3C2CCCCO2)cc1` (stereo not given): the Potency result was “inactive”. Next, `CC(C)(C)C(O)/C=C/c1ccc2c(c1)OCO2` (stereo not given): “inactive”.

With `CC(C)(C)S`, the Potency result was “inactive”. For `CC(C)N(C)C` the value was “inactive”; for `CCCCOC(=O)CCCCC(=O)OCCCC`, “inactive”. For `CCOCCC(=O)OCC` the value was “inactive”; for `O=C(NS(=O)(=O)/C=C/c1ccccc1)c1ccc(F)cc1Cl`, “inactive”; for `CC(=O)OCCC(C)CC(C)(C)C` (stereo not given), “inactive”. For `CCC(CO)(CO)CO` the value was “inactive”; for `O=C(O)CCS`, “inactive”; for `O=c1[nH][nH]c(=O)c2cc([N+](=O)[O-])ccc12`, “inactive”. Take `CC(C(=O)O)c1ccc(C(=O)c2cccs2)cc1` (stereo not given): the Potency result was “inactive”. Consider `CC(C)(C)NCC(O)COc1cccc2c1C[C@H](O)[C@H](O)C2` (stereo not given in full), for which the Potency entry is “inactive”. Consider `C[C@H](CS)C(=O)N1CCC[C@H]1C(=O)O`, for which the Potency result was “inactive”. Next, `CC1CCCC(=O)C1=O` (stereo not given): “inactive”. In the case of `O=C(c1ccccc1)c1ccc(O)cc1`, the Potency result is “inactive”.

For `CC(C)c1ccc(C(=O)N=C(N)N)cc1S(C)(=O)=O`, the Potency result is “inactive”. Next, `CCCCC(CC)COS(=O)(=O)O` (stereo not given): “inactive”.

On to `CCC(=O)OCc1ccc(OC)cc1`, for which the Potency result is “inactive”. For `CCN(CC)C(=O)N1CCN(C)CC1` the value was “inactive”; for `CCO[Si](C)(CCCOCC1CO1)OCC` (stereo not given), “inactive”.
